Drawing on PubChem BioAssay (NCI), this text covers growth for eight compounds.

The panel holds about 83,000 compounds, 20% with a hit somewhere; the sample as a whole holds those more often.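 Growth was measured after 48 h exposure to one concentration of compound in 96-well plates. Values under 10 count as active.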 Values without a mark were called inactive. The source made the active and inactive calls.

Among the test systems are SR leukemia; RPMI-8226 leukemia; OVCAR-8 ovarian; OVCAR-5 ovarian; OVCAR-4 ovarian; SK-OV-3 ovarian; IGROV1 ovarian; OVCAR-3 ovarian; HS 578T breast; NCI/ADR-RES ovarian; T-47D breast; BT-549 breast; MDA-MB-435 melanoma; SW-620 colon; MCF7 breast; HCT-116 colon; HCC-2998 colon; KM12 colon.
Common to all, as to assay: NCI-60 one-dose screen, 48 h (100 = growth as untreated, 0 = no growth, -100 = all killed)
What all share (conditions): 10 µM unless noted

On to `CCOC(=O)C1=NNC(c2ccc(Cl)cc2)C1C(=O)N1C(=S)NC(=O)C1CC(C)C` (centres undefined), for which the growth in the assay on SR leukemia is 96.8%; with RPMI-8226 leukemia it was 95%; in the assay on OVCAR-8 ovarian it was 100%; in the assay with OVCAR-5 ovarian, 101%; in the assay with OVCAR-4 ovarian it was 96.5%; with SK-OV-3 ovarian it was 93.5%. The growth is 77.1% in the assay on IGROV1 ovarian; 113% with OVCAR-3 ovarian; 98.6% in the assay on HS 578T breast; 99.9% in the assay on NCI/ADR-RES ovarian; 89.1% with T-47D breast; 106% in the assay on BT-549 breast. In addition, the growth in the assay on MDA-MB-435 melanoma is 104%; in the assay on SW-620 colon it was 95.3%; in the assay on MCF7 breast, 91.5%; with HCT-116 colon, 97.8%; in the assay on HCC-2998 colon it was 121%; in the assay on KM12 colon it was 101%.

Regarding `CCNC(=O)Oc1ccc(/C(=C(/C)c2ccccc2)c2ccc(OCCN3CCCCCC3)cc2)cc1`, the growth in the assay on SR leukemia was 0.632% (active); in the assay on RPMI-8226 leukemia, -32.8% (active); in the assay with OVCAR-8 ovarian, 7.06% (active); in the assay with OVCAR-5 ovarian it was 35.1%; in the assay on OVCAR-4 ovarian, 36.4%; with SK-OV-3 ovarian it was 51.8%. Besides, the growth with IGROV1 ovarian is 32.9%; with OVCAR-3 ovarian, 6.04% (active); with HS 578T breast, -12.8% (active); in the assay on NCI/ADR-RES ovarian, 24.4%; in the assay with T-47D breast, 2.6% (active); with BT-549 breast, -3.35% (active). For the same compound, the growth in the assay with MDA-MB-435 melanoma is -35.5% (active); in the assay on SW-620 colon, -42.9% (active); with MCF7 breast, 7% (active); with HCT-116 colon, -78% (active); in the assay with HCC-2998 colon, 25.3%; in the assay with KM12 colon, 5.22% (active).

For the compound `Cn1ccnc1C(=O)/C=C/c1ccc(CNC(=O)c2ccc(F)cc2)cc1`, the growth was 8.69% (active) with SR leukemia; 13% in the assay on RPMI-8226 leukemia; 47.1% in the assay on OVCAR-8 ovarian; 17.4% in the assay on OVCAR-5 ovarian; 42% in the assay with OVCAR-4 ovarian; 77.8% in the assay on SK-OV-3 ovarian. Also, the growth in the assay on IGROV1 ovarian is 23.1%; with OVCAR-3 ovarian, 15.1%; in the assay on HS 578T breast, 40.4%; in the assay on NCI/ADR-RES ovarian it was 18.9%; in the assay on T-47D breast, 33.4%; in the assay on BT-549 breast it was 43.2%. Moreover, the growth was 44.1% in the assay on MDA-MB-435 melanoma; 9.37% (active) in the assay on SW-620 colon; 11.6% in the assay with MCF7 breast; 13.2% with HCT-116 colon; 35.9% in the assay with HCC-2998 colon; 22.1% in the assay with KM12 colon.

In the case of `Nc1ccccc1NC(=O)c1ccc(NC(=O)C/C=C/c2cccnc2)cn1`, the growth was 28.2% in the assay on SR leukemia; -12% (active) in the assay on RPMI-8226 leukemia; 21.5% with OVCAR-8 ovarian; 26% with OVCAR-5 ovarian; 32.9% in the assay on OVCAR-4 ovarian; 29.4% in the assay with SK-OV-3 ovarian. Also, the growth is 16.7% in the assay with IGROV1 ovarian; 22.7% with OVCAR-3 ovarian; 24.6% in the assay on HS 578T breast; 19% in the assay with NCI/ADR-RES ovarian; 8.26% (active) with T-47D breast; 3.27% (active) with BT-549 breast. The growth in the assay on MDA-MB-435 melanoma was 19%; with SW-620 colon, 14.5%; in the assay on MCF7 breast it was 5.84% (active); in the assay on HCT-116 colon, 4.69% (active); in the assay on HCC-2998 colon it was 9.51% (active); in the assay on KM12 colon, 26.2%.

For the compound `CCc1cccc(NC(=O)CNc2cc(S(=O)(=O)N(C)C)cc(C)c2C)c1`, the growth is 83.8% in the assay with SR leukemia; 65.7% in the assay with RPMI-8226 leukemia; 97.7% in the assay with OVCAR-8 ovarian; 84.1% in the assay with OVCAR-5 ovarian; 56.3% in the assay with OVCAR-4 ovarian; 107% in the assay with SK-OV-3 ovarian. Moreover, the growth is 74% in the assay on IGROV1 ovarian; 112% in the assay on OVCAR-3 ovarian; 97.2% in the assay on HS 578T breast; 100% in the assay on NCI/ADR-RES ovarian; 88.8% in the assay on T-47D breast; 97.3% in the assay with BT-549 breast. Besides, the growth with MDA-MB-435 melanoma is 92.4%; in the assay on SW-620 colon, 97.6%; in the assay on MCF7 breast, 91.7%; with HCT-116 colon, 91.3%; with HCC-2998 colon, 123%; in the assay with KM12 colon, 98.9%.

Turning to `COc1ccc(Oc2ccc(/C=N/NC(=O)CSc3nc4ccccc4c(=O)n3-c3ccc(Cl)cc3)cc2)cc1`, the growth is 72.8% in the assay on SR leukemia; 85.1% in the assay on RPMI-8226 leukemia; 85.7% in the assay with OVCAR-8 ovarian; 81.2% in the assay on OVCAR-5 ovarian; 72.5% with OVCAR-4 ovarian; 66.3% with SK-OV-3 ovarian. Also, the growth is 48.7% with IGROV1 ovarian; -56.8% (active) in the assay with OVCAR-3 ovarian; -4.46% (active) with HS 578T breast; 51.1% in the assay on NCI/ADR-RES ovarian; 37.8% in the assay with T-47D breast; 89.4% with BT-549 breast. The growth was 87.7% in the assay with MDA-MB-435 melanoma; 44.4% with SW-620 colon; 49.3% with MCF7 breast; 13.3% in the assay with HCT-116 colon; 83.3% in the assay on HCC-2998 colon; 77.2% in the assay on KM12 colon.

For `Cc1nn(-c2ccccc2)c2ncnc(N/N=C/c3ccccc3)c12`, the growth in the assay with SR leukemia was 98.1%; in the assay with RPMI-8226 leukemia, 105%; in the assay on OVCAR-8 ovarian it was 96.7%; in the assay with OVCAR-5 ovarian it was 97.5%; in the assay with OVCAR-4 ovarian it was 80.4%; in the assay on SK-OV-3 ovarian, 102%. Also, the growth with IGROV1 ovarian is 81.9%; in the assay with OVCAR-3 ovarian, 83.5%; with HS 578T breast it was 103%; in the assay with NCI/ADR-RES ovarian, 93%; with T-47D breast it was 75%; with BT-549 breast, 97.4%. In addition, the growth in the assay on MDA-MB-435 melanoma was 96.9%; in the assay with SW-620 colon it was 107%; in the assay with MCF7 breast, 80.4%; in the assay with HCT-116 colon, 98.1%; in the assay on HCC-2998 colon it was 115%; in the assay with KM12 colon it was 80.9%.

For the compound `Cc1ccc(-n2cc(/C=N/NC(=O)c3nc(N)n[nH]3)c(-c3ccc(S(C)(=O)=O)cc3)n2)cc1`, the growth was 79.3% in the assay on SR leukemia; 100% in the assay with RPMI-8226 leukemia; 100% with OVCAR-8 ovarian; 105% in the assay on OVCAR-5 ovarian; 101% in the assay with OVCAR-4 ovarian; 104% with SK-OV-3 ovarian. For the same compound, the growth in the assay on IGROV1 ovarian was 98.4%; in the assay on OVCAR-3 ovarian, 95.7%; in the assay with HS 578T breast it was 108%; in the assay on NCI/ADR-RES ovarian, 100%; in the assay with T-47D breast it was 97.5%; in the assay with BT-549 breast, 101%. Further, the growth in the assay with MDA-MB-435 melanoma was 87.9%; with SW-620 colon it was 93.3%; with MCF7 breast it was 94.2%; in the assay on HCT-116 colon it was 104%; with HCC-2998 colon it was 115%; in the assay with KM12 colon, 105%.
